Measurements: PubChem BioAssay (EPA / NIEHS)
The source made the active and inactive calls. How the source made its calls: active means hit-call score of the fitted dose curve at least 0.9, where 1 is the maximum; inactive means score below 0.9.

Legend:
Conditions in all cases: mRNA level, 48 h; actives raise or lower the signal
[1] = read-out: Bcl-2 (BAX) gene, BAX (gene 581); experiment: LTEA_HepaRG_BAX: Life Technologies and Expression Analysis (LTEA) Assay for Bcl-2 (BAX) gene using HepaRG (AID 2283470)
How it was run: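 Human HepaRG cells treated in duplicate for 48 h across eight concentrations (max 100 uM, 0.5% DMSO); BAX expression measured by qRT-PCR.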

[2] = read-out: adenosine kinase (ADK) gene, ADK (gene 132); experiment: LTEA_HepaRG_ADK: Life Technologies and Expression Analysis (LTEA) Assay for adenosine kinase (ADK) gene using HepaRG (AID 2283471)
How it was run: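 Read-out is ADK transcript level measured by qRT-PCR and normalised to three housekeeping genes. Cells are human HepaRG, dosed for 48 h at up to 100 uM in 0.5% DMSO. Gain or loss of signal is fitted against DMSO controls.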

[3] = read-out: Alpha-fetoprotein (AFP) gene, AFP (gene 174); experiment: LTEA_HepaRG_AFP: Life Technologies and Expression Analysis (LTEA) Assay for Alpha-fetoprotein (AFP) gene using HepaRG (AID 2283472)
How it was run: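 Measures AFP mRNA change in HepaRG after 48 h chemical exposure (8 half-log concentrations, highest 100 uM, 0.5% DMSO). Fold change relative to DMSO, fitted in both directions.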

[4] = read-out: BCL2L11 (gene 10018); experiment: LTEA_HepaRG_BCL2L11: Life Technologies and Expression Analysis (LTEA) Assay for Bcl-2 (BCL2L11) gene using HepaRG (AID 2283473)
How it was run: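 Differentiated human HepaRG cells were exposed 48 h in serum-free induction medium to eight half-log concentrations up to 100 uM in 0.5% DMSO, in duplicate. BCL2L11 mRNA was quantified by TaqMan qRT-PCR, normalized to ACTB, GAPDH and POLR2A; induction or repression fitted versus DMSO.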

[5] = read-out: Apolipoprotein A-V (APOA5) gene, APOA5 (gene 116519); experiment: LTEA_HepaRG_APOA5: Life Technologies and Expression Analysis (LTEA) Assay for Apolipoprotein A-V (APOA5) gene using HepaRG (AID 2283474)
How it was run: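 Differentiated HepaRG cells in serum-free induction medium, exposed 48 h in duplicate to eight half-log concentrations topping at 100 uM (0.5% DMSO). APOA5 mRNA by Fluidigm TaqMan qRT-PCR, normalized to ACTB, GAPDH and POLR2A; bidirectional fit versus DMSO.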

[6] = read-out: Bcl-2 (BID) gene, BID (gene 637); experiment: LTEA_HepaRG_BID: Life Technologies and Expression Analysis (LTEA) Assay for Bcl-2 (BID) gene using HepaRG (AID 2283476)
How it was run: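 Assay used HepaRG hepatic cells treated 48 h in serum-free medium with half-log dilutions from 100 uM. Endpoint: BID mRNA, qRT-PCR, normalized to ACTB/GAPDH/POLR2A.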

[7] = read-out: cysteine-aspartic acid protease (CASP8), CASP8 (gene 841); experiment: LTEA_HepaRG_CASP8: Life Technologies and Expression Analysis (LTEA) Assay for cysteine-aspartic acid protease (CASP8) using HepaRG (AID 2283480)
How it was run: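 qRT-PCR readout of CASP8 mRNA, normalized to three housekeeping genes, after 48 h chemical exposure of HepaRG cells; 8-point half-log series, top 100 uM, 0.5% DMSO vehicle. Bidirectional curve fitting against DMSO baseline.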

[8] = read-out: DNA damage-inducible transcript 3 (DDIT3), DDIT3 (gene 1649); experiment: LTEA_HepaRG_DDIT3: Life Technologies and Expression Analysis (LTEA) Assay for DNA damage-inducible transcript 3 (DDIT3) using HepaRG (AID 2283488)
How it was run: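 Eight-point concentration-response (100 uM highest, half-log dilutions) in HepaRG, 48 h, duplicate wells. Endpoint: qRT-PCR mRNA, normalized (ACTB, GAPDH, POLR2A), bidirectional fitting with DMSO as baseline.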

[9] = read-out: Pro-epidermal growth factor (Homo sapiens) (UniProt P01133); experiment: LTEA_HepaRG_EGF: Life Technologies and Expression Analysis (LTEA) Assay for Epidermal growth factor (EGF) using HepaRG (AID 2283489)
How it was run: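 HepaRG cells (~100,000/well, 48 h pre-culture) exposed in duplicate for 48 h in serum-free induction medium to 8 half-log concentrations up to 100 uM in 0.5% DMSO. EGF mRNA by qRT-PCR, normalized to ACTB/GAPDH/POLR2A; bidirectional fit versus DMSO.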

[10] = read-out: Early growth response protein 1 (EGR1) transcription factor, EGR1 (gene 1958); experiment: LTEA_HepaRG_EGR1: Life Technologies and Expression Analysis (LTEA) Assay for Early growth response protein 1 (EGR1) transcription factor using HepaRG (AID 2283490)
How it was run: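 HepaRG, 48 h exposure, 8-pt half-log series from 100 uM, 0.5% DMSO vehicle; EGR1 transcript by TaqMan qRT-PCR (Fluidigm array), housekeeping-normalized; bidirectional fit relative to DMSO baseline.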

[11] = read-out: Ezrin (EZR), EZR (gene 7430); experiment: LTEA_HepaRG_EZR: Life Technologies and Expression Analysis (LTEA) Assay for Ezrin (EZR) using HepaRG (AID 2283491)
How it was run: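 Read-out is EZR transcript level by qRT-PCR, normalized to three housekeeping genes and fitted bidirectionally against the DMSO control. Human HepaRG cells received test chemicals for 48 h at eight half-log concentrations up to 100 uM in 0.5% DMSO.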

[12] = read-out: Cytochrome P450 (CYP24A1), CYP24A1 (gene 1591); experiment: LTEA_HepaRG_CYP24A1: Life Technologies and Expression Analysis (LTEA) Assay for Cytochrome P450 (CYP24A1) using HepaRG (AID 2283478)
How it was run: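 HepaRG cells plated 48 h, then exposed in duplicate in serum-free induction medium for 48 h to 8-point half-log series from 100 uM in 0.5% DMSO. CYP24A1 mRNA by Fluidigm qRT-PCR, normalized to ACTB, GAPDH, POLR2A; bidirectional fit versus DMSO.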

[13] = read-out: Cytochrome P450 (CYP1A2), CYP1A2 (gene 1544); experiment: LTEA_HepaRG_CYP1A2: Life Technologies and Expression Analysis (LTEA) Assay for Cytochrome P450 (CYP1A2) using HepaRG (AID 2283479)
How it was run: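 Differentiated human HepaRG cells in serum-free induction medium exposed 48 hours in duplicate to 8 half-log concentrations from 100 uM, 0.5% DMSO. CYP1A2 mRNA quantified by qRT-PCR, normalized to ACTB, GAPDH and POLR2A; bidirectional fitting versus DMSO.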

[14] = read-out: Cytochrome P450 (CYP2B6), CYP2B6 (gene 1555); experiment: LTEA_HepaRG_CYP2B6: Life Technologies and Expression Analysis (LTEA) Assay for Cytochrome P450 (CYP2B6) using HepaRG (AID 2283481)
How it was run: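 Differentiated human HepaRG cells in serum-free induction medium, dosed in duplicate for 48 h over 8 half-log concentrations topping at 100 uM (0.5% DMSO). CYP2B6 mRNA measured by TaqMan qRT-PCR, normalized to ACTB, GAPDH, POLR2A; bidirectional fit versus DMSO.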

[15] = read-out: Cytochrome P450 2C19 (Homo sapiens) (UniProt P33261); experiment: LTEA_HepaRG_CYP2C19: Life Technologies and Expression Analysis (LTEA) Assay for CYP2C19 using HepaRG (AID 2283482)
How it was run: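 Differentiated HepaRG cells in serum-free induction medium exposed 48 h in duplicate, 8 concentrations from 100 uM by half-log steps in 0.5% DMSO. CYP2C19 mRNA measured by TaqMan qRT-PCR, normalized to ACTB, GAPDH, POLR2A. Bidirectional fit versus DMSO.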

[16] = read-out: CYP2C8 (gene 1558); experiment: LTEA_HepaRG_CYP2C8: Life Technologies and Expression Analysis (LTEA) Assay for CYP2C8 using HepaRG (AID 2283483)
How it was run: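 HepaRG (human liver line), 48 h chemical exposure, 8-pt half-log series from 100 uM, 0.5% DMSO vehicle. Readout: CYP2C8 transcript by qRT-PCR, housekeeping-normalized. Bidirectional fit vs DMSO baseline.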

[17] = read-out: CYP2E1 (gene 1571); experiment: LTEA_HepaRG_CYP2E1: Life Technologies and Expression Analysis (LTEA) Assay for CYP2E1 using HepaRG (AID 2283485)
How it was run: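 Assay uses 48 h exposure of HepaRG hepatic cells, eight concentrations to 100 uM. Expression of CYP2E1 is quantified by TaqMan qRT-PCR with ACTB, GAPDH and POLR2A normalization; curves fitted in both directions relative to vehicle.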

[18] = read-out: CYP4A11 (gene 1579); experiment: LTEA_HepaRG_CYP4A11: Life Technologies and Expression Analysis (LTEA) Assay for CYP4A11 using HepaRG (AID 2283486)
How it was run: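 Differentiated HepaRG cells, 48 h after plating, exposed in duplicate for 48 h to 8 half-log concentrations up to 100 uM in 0.5% DMSO in serum-free induction medium. CYP4A11 mRNA measured by TaqMan qRT-PCR, normalized to ACTB, GAPDH and POLR2A.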

[19] = read-out: Cytochrome P450 3A4 (Homo sapiens) (UniProt P08684); experiment: LTEA_HepaRG_CYP3A4: Life Technologies and Expression Analysis (LTEA) Assay for CYP3A4 using HepaRG (AID 2283487)
How it was run: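 HepaRG, 48 h exposure, 8-pt CRC from 100 uM (half-log), 0.5% DMSO, duplicates; serum-free induction medium. Readout: CYP3A4 mRNA, qRT-PCR, ACTB/GAPDH/POLR2A normalization. Bidirectional fit vs DMSO.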

[20] = read-out: Cytochrome P450 3A7 (Homo sapiens) (UniProt P24462); experiment: LTEA_HepaRG_CYP3A7: Life Technologies and Expression Analysis (LTEA) Assay for CYP3A7 using HepaRG (AID 2283492)
How it was run: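 Differentiated HepaRG cells in serum-free induction medium exposed 48 h in duplicate to 8-point half-log series from 100 uM top in 0.5% DMSO. CYP3A7 mRNA by qRT-PCR, normalized to ACTB/GAPDH/POLR2A, bidirectional fit versus DMSO.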

Measured: AC50

Chain of Cytochrome P450 2C19 (Homo sapiens) (P33261 whole entry, looked up): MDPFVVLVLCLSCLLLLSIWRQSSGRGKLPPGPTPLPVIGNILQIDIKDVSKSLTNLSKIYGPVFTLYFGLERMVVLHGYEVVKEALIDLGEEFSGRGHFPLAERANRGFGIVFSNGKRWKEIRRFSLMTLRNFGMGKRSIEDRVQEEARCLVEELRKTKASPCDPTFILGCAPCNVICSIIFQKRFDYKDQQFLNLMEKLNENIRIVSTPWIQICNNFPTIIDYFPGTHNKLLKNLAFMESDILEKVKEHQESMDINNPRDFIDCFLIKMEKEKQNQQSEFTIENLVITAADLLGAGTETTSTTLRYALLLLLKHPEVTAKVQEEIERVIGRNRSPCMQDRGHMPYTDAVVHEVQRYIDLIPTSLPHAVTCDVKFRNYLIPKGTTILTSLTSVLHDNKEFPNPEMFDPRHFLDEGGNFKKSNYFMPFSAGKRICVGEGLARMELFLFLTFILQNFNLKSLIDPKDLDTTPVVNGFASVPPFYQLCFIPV
Chain of Cytochrome P450 3A4 (Homo sapiens) (P08684 whole entry, looked up): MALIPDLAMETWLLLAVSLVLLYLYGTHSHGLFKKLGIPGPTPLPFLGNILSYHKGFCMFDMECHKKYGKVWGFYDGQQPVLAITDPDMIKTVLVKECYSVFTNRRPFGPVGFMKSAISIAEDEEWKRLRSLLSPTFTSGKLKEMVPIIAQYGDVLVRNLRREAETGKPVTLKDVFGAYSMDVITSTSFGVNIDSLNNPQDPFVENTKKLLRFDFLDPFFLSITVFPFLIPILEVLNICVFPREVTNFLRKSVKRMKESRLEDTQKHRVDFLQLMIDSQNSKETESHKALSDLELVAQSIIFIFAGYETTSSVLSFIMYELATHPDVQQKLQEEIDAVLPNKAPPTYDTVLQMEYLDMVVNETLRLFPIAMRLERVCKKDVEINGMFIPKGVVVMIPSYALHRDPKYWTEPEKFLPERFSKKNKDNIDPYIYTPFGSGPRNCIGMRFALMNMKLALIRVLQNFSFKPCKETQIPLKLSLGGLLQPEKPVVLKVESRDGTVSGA
Chain of Cytochrome P450 3A7 (Homo sapiens) (P24462 whole entry, looked up): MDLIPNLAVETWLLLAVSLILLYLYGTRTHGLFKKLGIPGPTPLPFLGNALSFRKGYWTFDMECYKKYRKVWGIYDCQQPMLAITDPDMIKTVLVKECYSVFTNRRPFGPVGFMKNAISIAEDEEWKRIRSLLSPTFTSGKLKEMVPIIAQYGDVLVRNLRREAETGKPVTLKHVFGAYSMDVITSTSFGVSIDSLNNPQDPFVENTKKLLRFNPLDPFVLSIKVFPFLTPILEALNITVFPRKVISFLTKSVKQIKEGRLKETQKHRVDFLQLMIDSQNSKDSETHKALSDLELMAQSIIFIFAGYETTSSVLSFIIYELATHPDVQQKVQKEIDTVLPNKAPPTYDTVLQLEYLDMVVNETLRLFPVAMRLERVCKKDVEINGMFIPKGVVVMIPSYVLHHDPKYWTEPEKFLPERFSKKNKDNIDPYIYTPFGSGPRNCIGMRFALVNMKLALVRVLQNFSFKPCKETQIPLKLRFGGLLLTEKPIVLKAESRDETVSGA

C[C@@H]1C[C@@H]([C@H](O)CC2CC(=O)NC(=O)C2)C(=O)[C@@H](C)C1
inactive: [4] | [8]
active: [1] 9.92 µM | [2] 81.2 µM | [3] 15.5 µM | [5] 26 µM | [6] 50 µM | [7] 79.9 µM | [9] 2.36 µM | [10] 91.8 µM | [11] 10.8 µM

CCC(C)(C)c1ccc(O)c(C(C)(C)CC)c1
active: [13] 80.4 µM
inactive: all other assays above

O=C1C2(Cl)C3(Cl)C4(Cl)C(Cl)(Cl)C5(Cl)C3(Cl)C1(Cl)C5(Cl)C24Cl (stereo not given)
inactive: [2] | [4] | [5] | [6] | [12] | [7] | [19] | [9] | [20]
active: [1] 87.5 µM | [3] 24.1 µM | [13] 8.79 µM | [14] 93.5 µM | [15] 26.4 µM | [16] 25.2 µM | [17] 13.2 µM | [18] 22.8 µM | [8] 89.4 µM | [10] 95.5 µM | [11] 91.3 µM

CCCCCCCCc1ccc(O)cc1
active: [18] 65.8 µM
not listed: [9]
inactive: all other assays above
